# Test results from PubChem BioAssay AID686978 (National Center for Advancing Translational Sciences (NCATS), 2013).
# Screen size: about 420,000 compounds; about 64,000 (15%) were called active. Inconclusive results (about 27%) are left out. Only a sample is shown. A number with no mark means an inactive call. Calls follow the shape of the dose curve; as a rule, active = well fitted inhibition curve with a large enough effect; inconclusive = small, poorly fitted or top-dose-only effect; inactive = flat fitted curve, though single readings scatter.
# Assay: qHTS for Inhibitors of human tyrosyl-DNA phosphodiesterase 1 (TDP1): qHTS in cells in absence of CPT; also: nearly all actives have a fitted effect of over 55% in size
# Details: DT40 Tdp1-/- hTDP1 cells, no CPT, ATP luminescence, 48 h; activity change, negative = growth inhibition: at 46.2 µM (top of the series)
# Procedure, shortened: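 Readout: luminescence from CellTiter-Glo after 30 min in the dark at RT. Cells: DT40 Tdp1-/- with stable hTDP1, 400/well. Exposure: compounds alone, ≥48 hr, 37 °C.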
# % is scaled to controls: 0 for no effect and ±100 for the full control effect; potency is read from the fitted curve at half-maximal effect.
SMILES,"activity change, negative = growth inhibition [%]",Potency
O=C(NCc1cccnc1)Nc1ccccc1F,-1.9,
COc1ccc(/C=N/NC(=O)CNC(=O)c2ccc(S(=O)(=O)N3CCCC3)cc2)c(OC)c1,-2.19,
COC(=O)c1c(OCc2ccc(F)cc2)cc(=O)n2c1CCN(Cc1ccc3cccnc3c1)CC2,-16.2,
COc1ccc(C(C[N+](=O)[O-])n2nc(C)cc2C)cc1 (stereo not given),,6.51 µM (active)
COc1ccc(C(=O)OCC(=O)c2ccc(C)c(S(=O)(=O)N3CCOCC3)c2)cc1OC,,11.6 µM (active)
CCC(=O)N(Cc1ccccc1)c1ccccn1,1.24,
COc1cc(NC(=O)c2cncc(-c3ccc(C#N)cc3)c2)cc(C(=O)Nc2cccc(C(F)(F)F)c2)c1,,10.3 µM (active)
CC(C)C[C@H](NC(=O)NCCc1ccc(Cl)cc1)C(=O)O,3.73,
CCCCN1C(=O)CCC(C(=O)O)C1c1ccc(OC)cc1 (stereo not given),-28.3,
Cc1ccccc1N1C(=O)C2ON(c3ccccc3)C(c3ccncc3)C2C1=O (stereo not given),-8.98,
C[C@H](NS(=O)(=O)c1ccc(Cl)cc1)C(=O)OCC(=O)N1CCOCC1,23.5,
COc1ccccc1NC(=O)CSC1=Nc2ccccc2C2=NC(CC(=O)NCc3cccs3)C(=O)N12 (stereo not given),,20.6 µM (active)
CN1C(=O)CC(c2ccccc2)C1=O (stereo not given),-6.89,
Cn1c(CCNS(=O)(=O)c2ccc(F)cc2)nnc1SCc1cccnc1,-12.9,
C=CCn1c(N)c(S(=O)(=O)c2cccs2)c2nc3ccccc3nc21,-19.6,
Cc1occc1C(=O)NNC(=S)NCC(C)C,-1.82,
O=C(Cc1ccccc1)Nc1ccc(C(=O)Nc2ccccc2C(=O)O)cc1,8.32,
CCC(CC)C(=O)Nc1ccc(S(=O)(=O)Nc2nccs2)cc1,-15.6,
COc1ccc(-n2nc(C(=O)NCC(=O)N3CCC(C(N)=O)CC3)c3ccccc3c2=O)cc1OC,-4.08,
C=C1C(=O)[C@]23C[C@H]1CCC2[C@@]1(C)C(C[C@@H]3O)[C@](C)(C(=O)O)CC[C@@H]1O (stereo not given in full),,6.51 µM (active)
CN(CC(=O)NCc1ccncc1)S(=O)(=O)c1ccc(Br)cc1,-7.58,
O=C(c1cc(-c2ccccc2O)on1)N1CCCC1,-3.42,
Cc1ccc(-c2csc(-c3cc(C)on3)n2)cc1,-23,
COCc1cc(C)nc(SCC(=O)Nc2cccc(C)c2)c1C#N,-5.04,
CCOC(=O)C1CCN(C(=O)COC(=O)C2CCN(S(=O)(=O)c3ccc4c(c3)OCCO4)CC2)CC1,-2.44,

SMILES,"activity change, negative = growth inhibition [%]",Potency
CC1(C)CC(=O)C(C=NCCC2=CCCCC2)=C(O)C1,-10.8,
NC(=O)C1(N2CCCCC2)CCN(C(=S)Nc2ccc(Cl)cc2)CC1,-6.42,
Cc1ccc(C(=O)N/C(=C\c2cn(C)c3ccccc23)C(=O)N2CCN(C)CC2)cc1,11.5,
FC(F)(F)c1ccc(-c2cccc3c2C2CC3CCN2Cc2ccccc2)cc1 (stereo not given),,13 µM (active)
CCCN1CCN(CCCNC(=O)Cn2nc(CC)n3c(cc4occc43)c2=O)CC1,-3.26,
O=C(NCCSc1ccccc1)c1ccco1,-15,
CCc1nc2cc(C(=O)NCC3CCS(=O)(=O)C3)cc(NC(=O)c3ccccc3OC)c2n1C (stereo not given),-6.3,
Cc1noc(NS(=O)(=O)c2ccc(NC(=O)C34CCC(CC3)C4)cc2)c1C,-12,
Cn1c(SCc2c(F)cccc2Cl)nnc1-c1cnccn1,-18.6,
C[C@]12c3[nH]c4ccc(Cl)cc4c3CCN1C(=O)[C@@H](CC(=O)NCCCn1ccnc1)C[C@@H]2C(=O)N1CCOCC1,-13.3,
Cc1cc(=O)oc2c(C)c(OCC(=O)NCCc3ccc(S(N)(=O)=O)cc3)ccc12,2.29,
COc1cccc(CNC(=O)CCCC(=O)Nc2cccc([N+](=O)[O-])c2)c1,-1.7,
O=C(CCl)N(Cc1cccc([N+](=O)[O-])c1)c1cccc(Cl)c1,,4.11 µM (active)
CCOc1ccc(NC(=O)CCC(=O)NNC(=O)NC2CCCCC2)cc1,,inactive
CCOc1ccc(NC(=O)C2CCCN(C(=O)Nc3ccccc3)C2)cc1 (stereo not given),-0.394,
CCC(=O)Nc1nnc(S(=O)(=O)N2CCCc3ccccc32)s1,-17.1,
Cc1ccc(-c2nnc(CN3CCN(C)CC3)o2)cc1,-10.4,
Cc1ccsc1C(=O)OCC(=O)c1cc2ccccc2o1,-9.66,
C/C(=N\NC(N)=S)c1cccnc1,-3.42,
C/C(=N/NC(=O)CSc1ccccn1)c1ccc([N+](=O)[O-])cc1,2.71,
COc1cc2[nH]c(=S)n(Cc3ccc(F)cc3)c(=O)c2cc1OC,-23.7,
O=C1COc2ccc(C(=O)COC(=O)c3cccnc3Cl)cc2N1,,inactive
CC(C)Oc1ccc(S(=O)(=O)N2CCOCC2)cc1NC(=O)C1CCCC1,1.44,
NC(=O)c1ccccc1N=Cc1ccc2ccccc2c1,,16.4 µM (active)
CCCSC(=S)NC1CCS(=O)(=O)C1 (stereo not given),,20.6 µM (active)

SMILES,"activity change, negative = growth inhibition [%]",Potency
COc1ccc(S(=O)(=O)N(C)C)cc1NC(=O)CSc1ncccn1,,13 µM (active)
COc1ccc(C(CC(=O)Nc2ccc(C)cc2)NC(=O)C(F)(F)F)cc1 (stereo not given),-1.65,
COc1ccc(NC(=O)c2sccc2SCC#N)cc1,-7.74,
Cc1ccc(OCC(=O)Nc2ccc(-c3nnc(-c4ccco4)o3)cc2)cc1,,inactive
COc1ccc(/C(C)=N/NC(=O)c2ccc3nc[nH]c3c2)cc1,1.6,
Cc1sc2c(c1C)c(=O)n(-c1ccccc1)c1nncn21,-26.5,
COc1cc(OC)cc(C(=O)N[C@H](C(=O)Nc2nc3ccccc3[nH]2)C(C)C)c1,,2.59 µM (active)
CCCCNC(=O)C[C@@H]1C[C@@]2(C(=O)OCC)CCC=C2N(Cc2ccco2)C1=O,-10.6,
Cc1cccc(C(=O)NCc2nnc(SC(C)C(=O)Nc3nnc(C)s3)n2C)c1 (stereo not given),-10.8,
COc1cc(OC)c2c(-c3cccc(-c4cccc(N)c4)c3)cc(=O)oc2c1,,4.61 µM (active)
O=C(Nc1nc2ccc(S(=O)(=O)N3CCCC3)cc2s1)C1CCCO1 (stereo not given),-18.9,
Cc1ccnc(-n2sc3ccccc3c2=O)n1,,5.17 µM (active)
CCOc1ccc(N(CC(=O)Nc2cccc(OC)c2)S(C)(=O)=O)cc1,9.81,
COc1ccc(N(CC(=O)Nc2cc(OC)ccc2OC)S(=O)(=O)c2c(C)noc2C)cc1,,23.1 µM (active)
COc1cc(OC)c(NC(=O)Cc2ccc(-n3c(C)nc4cccnc43)cc2)cc1Cl,,14.6 µM (active)
CC(C)C(=O)NCC(c1cccs1)S(=O)(=O)c1ccc(F)cc1 (stereo not given),11.1,
O=C(COC(=O)c1ccccc1)Nc1cccc(S(=O)(=O)N2CCOCC2)c1,-17.9,
COc1ccc(-c2nnn(CC(=O)N(CCO)C(C(=O)NC3CCCC3)c3ccc(F)cc3)n2)cc1 (stereo not given),-22.1,
Cc1cc(=O)n2nc(N3CCCC(C(=O)NCc4cccc(Cl)c4)C3)sc2n1 (stereo not given),20.8,
CC(=O)Cn1ncc(N2CCOCC2)c(Br)c1=O,2.02,
CCOc1cc(/C=N/NC(=O)c2c(C)nc3ccc(Cl)cn23)ccc1O,,8.2 µM (active)
CC1CCCN(CC(O)COc2ccc3c(c2)OCO3)C1 (stereo not given),-0.973,
COc1ccccc1N1CCN(c2ncnc3onc(-c4cccc(Cl)c4)c23)CC1,-0.348,
O=c1c2ccccc2c(-c2ccccc2)nn1Cc1ccccc1,-21.5,
CCCCc1nn2c(=O)cc(COC(=O)c3cccc(NC(=O)COc4ccccc4)c3)nc2s1,-10.2,

SMILES,"activity change, negative = growth inhibition [%]",Potency
Cc1c(C(=O)NCCCc2ccccc2)cccc1[N+](=O)[O-],-11.1,
Cc1cc(C)nc(N(C#N)CC(=O)Nc2ccccc2)n1,-24.2,
COc1cccc(NC(=O)CN2CCN(CC(=O)Nc3ccccc3Cl)CC2)c1,-5.99,
O=C(NCc1cn2ccsc2n1)Nc1ccc(Cl)cc1,-20.7,
O=C(NCc1ccco1)/C(=C/c1ccco1)NC(=O)c1ccccc1,-12.2,
O=C(C[C@H]1C[C@H]2c3cc(NS(=O)(=O)c4ccc(F)cc4)ccc3O[C@H]2[C@H](CO)O1)NCc1cc(F)ccc1F,,18.4 µM (active)
COc1ccc2c(C)cc(SCC(=O)NCC3CCCO3)nc2c1 (stereo not given),1.68,
CCC1OC(C2CC2)CC2=C1C(=O)OC(C)(C)O2 (stereo not given),-5.73,
CCOC(=O)Nc1ccc(NC(=O)OCC)cc1,-7.66,
O=C(NCCc1ccccc1)c1c[nH]c2ccc(F)cc2c1=O,-17.7,
CCOC(=O)N1CCN(C(=O)Cc2ccc(-n3c(=S)[nH]c4ccccc4c3=O)cc2)CC1,-15.2,
COc1ccc(Cl)cc1-n1c(=S)sc2c(=O)n(-c3ccc(F)cc3)c(SCC(=O)O)nc21,1.54,
CCCCn1c(SCc2ncc(-c3ccccc3)o2)nc2cc(S(N)(=O)=O)ccc21,,9.2 µM (active)
CCOC(=O)c1c(NC(=O)Cc2coc3ccc(CC)cc23)sc2c1CCC2,-69.5,
COc1ccc(OC)c(NC(=O)c2ccc3c(c2)CCN3S(C)(=O)=O)c1,-24.1,
COc1cc(C#Cc2ccc3cc(CCCO)oc(=O)c3c2)cc(OC)c1,,1.03 µM (active)
Cc1ccc(C(=O)NC2CC(C)(C)NC(C)(C)C2)c(C)c1,-20.5,
COc1ccc(Cc2nc3ccc(C(=O)NCc4ccccc4C)cc3o2)cc1,,8.2 µM (active)
O=C(N[C@@H](Cc1ccccc1)C(=O)OCc1ccccc1)c1nc[nH]c1C(=O)NC1CCNCC1,0.388,
Cc1ccc2nc(NC(=O)c3nc(SCc4ccccc4F)ncc3Cl)sc2c1,11,
Cc1ccc(CNC(=O)C2CCCN(S(C)(=O)=O)C2)cc1 (stereo not given),-9.73,
CCCCN(C(=O)c1ccc(S(=O)(=O)N2CCOCC2)cc1)C1CCS(=O)(=O)C1 (stereo not given),2.31,
Cc1c(Br)c([N+](=O)[O-])nn1C(C)C(=O)Nc1nccs1 (stereo not given),-24.7,
OCCNc1nc(Nc2ccc(Cl)c(Cl)c2)nc2ccccc12,,16.4 µM (active)
Cc1ccc(NC(=O)CCCNC(=O)c2ccc(Cl)cc2)cc1S(=O)(=O)N1CCOCC1,-18.1,
